This passage reports growth results from PubChem BioAssay (NCI).

The panel holds about 83,000 compounds, 20% with a hit somewhere; the sample as a whole holds those more often.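 48-hour exposure, single concentration, 96-well plates; percent growth endpoint where 0 means no net growth. Active: below 10.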 Values without a mark were called inactive. Calls of active or inactive are those of the source.

Assay in all cases: NCI-60 one-dose screen, 48 h (100 = growth as untreated, 0 = no growth, -100 = all killed)
Holding throughout (settings): 10 µM unless noted

Experiment [1] relates to NCI-H23 lung.
Experiment [2] deals with NCI-H226 lung.
The test system of experiment [3] is NCI-H322M lung.
For experiment [4], the system named is HOP-62 NSCLC.
For experiment [5], the system named is NCI-H460 lung.
Experiment [6] relates to HOP-92 NSCLC.
For experiment [7], the system named is NCI-H522 lung.
Experiment [8] deals with A549/ATCC NSCLC.
Experiment [9] deals with 786-0 renal.
Experiment [10] has as its system COLO 205 colon.

Consider `COc1cc(-c2csc(NC(=O)Nc3cccc(C(F)(F)F)c3)n2)cc(OC)c1OC`, for which the growth in experiment [1] is 27.8%; in [2] it was 55.6%; in [3], 68.3%; in experiment [4] it was 63.6%; in experiment [5], 53.8%; in [6], 47.8%. For the same compound, the growth in experiment [7] was 40.7%; in experiment [8] it was 34.2%; in experiment [9], 64.2%; in experiment [10], 75.4%.
Consider `COc1c(B(O)O)cccc1-c1nc2c(F)cc3n[nH]c(C)c3c2c2c1CCCC2`, for which the growth in [1] is 17.5%; in [2], -0.685% (active); in [3] it was 27.6%; in [4] it was 22%; in [5] it was 11.7%; in [6], 24.7%. In addition, the growth in [7] is 9.41% (active); in [8], 9.82% (active); in [9] it was 19.8%; in experiment [10], 15.6%.
On to `COc1ccc(-c2nsc3c2NC(=O)CC3c2cccc(F)c2)cc1` (stereo not given), for which the growth was 59% in experiment [1]; 76.5% in experiment [2]; 53.6% in experiment [3]; 60.2% in experiment [4]; 10.4% in experiment [5]; 52.7% in experiment [6]. The growth was 4.49% (active) in experiment [7], 34.3% in experiment [8], 80% in [9] and 25.8% in experiment [10].
As for `Nc1c(C(=O)c2ccc(Br)cc2)sc2nc3c(cc12)CCCC3`, the growth was 97.4% in experiment [1]; 92.2% in experiment [2]; 101% in [3]; 98.6% in experiment [4]; 103% in experiment [5]; 89.2% in experiment [6]. For the same compound, the growth in experiment [7] is 43.1%; in [8], 96.8%; in experiment [9], 98.2%; in [10], 104%.
On to `COc1ccc([C@@H]2[C@@H](Cl)C(=O)N2c2cc(OC)c(OC)c(OC)c2)cc1C`, for which the growth is 25.3% in experiment [1]; 53.9% in experiment [2]; 35.3% in experiment [3]; 23.3% in experiment [4]; 9.34% (active) in [5]; 76% in experiment [6]. Moreover, the growth is 10.2% in [7], 23.6% in experiment [8], 7.98% (active) in experiment [9] and -57% (active) in experiment [10].
Take `CCN(CC)C(Cl)=Nc1ccc(Cl)cc1`: the growth was 104% in experiment [1]; 96.2% in experiment [2]; 103% in [3]; 99.8% in experiment [4]; 106% in [5]; 108% in experiment [6]. The growth in experiment [7] is 91.1%; in [8] it was 97.3%; in experiment [9] it was 99.8%; in experiment [10], 103%.
Turning to `COc1ccc2nc(C)cc(Nc3ccccc3O)c2c1`, the growth in experiment [1] is 100%; in [2], 0.475% (active); in experiment [3] it was 59.9%; in experiment [4], -61.9% (active); in [5], 20.6%; in experiment [6], -23.7% (active). The growth in experiment [7] was 47.3%; in [8], 3.25% (active); in experiment [9], -67% (active); in experiment [10] it was 89.9%.
As to `CCOc1ccc([C@@H]2[C@@H](Oc3ccccc3)C(=O)N2c2cc(OC)c(OC)c(OC)c2)cc1`, the growth in experiment [1] is 23.9%; in experiment [2], 41.5%; in [3], 38.6%; in experiment [4], 27.4%; in experiment [5], 7.32% (active); in [6], 63.3%. Further, the growth in experiment [7] was 10.5%; in experiment [8], 23.1%; in [9], 10.1%; in [10], -47.2% (active).
With `Clc1ccc2c(c1)-c1ccccc1C1=NCCN12`, the growth in experiment [1] was 33.4%; in experiment [2] it was 24.7%; in experiment [3], 25.3%; in experiment [4] it was 45.9%; in experiment [5] it was 8.92% (active); in [6], 58.6%. Also, the growth was 23.2% in experiment [7], 13% in experiment [8], 44.8% in experiment [9] and 7.28% (active) in [10].
Regarding `CC1=C(C(=O)Nc2ccc(F)cc2)C(c2ccc(C)cc2)C2=C(CC(C)(C)CC2=O)N1` (stereo not given), the growth in experiment [1] is 93.4%; in experiment [2], 89.8%; in [3] it was 103%; in experiment [4], 91.5%; in experiment [5] it was 90.8%; in experiment [6] it was 68.4%. In addition, the growth is 91.2% in [7], 92.4% in experiment [8], 97.2% in experiment [9] and 105% in [10].
`CCCCn1cnc(-c2cc(-c3ccccc3)cc(C(F)(F)F)c2)n1`: the growth in experiment [1] was 98.1%; in experiment [2], 95.6%; in experiment [3] it was 99.8%; in experiment [4], 99.1%; in [5] it was 99%; in experiment [6], 76%. Moreover, the growth is 93.8% in experiment [7], 97.8% in experiment [8], 103% in [9] and 104% in experiment [10].
As to `Cc1ccccc1CNc1ncnc2[nH]ncc12`, the growth in experiment [1] was 109%; in experiment [2] it was 91.9%; in experiment [3], 114%; in experiment [4], 99.3%; in experiment [5], 104%; in experiment [6], 64.3%. Also, the growth in experiment [7] was 47.7%; in experiment [8] it was 91%; in experiment [9], 97.3%; in [10] it was 92.2%.
Turning to `COc1ccc([C@@H]2[C@@H](Oc3ccccc3)C(=O)N2c2cc(OC)c(OC)c(OC)c2)cc1F`, the growth in experiment [1] was 16.5%; in experiment [2], 41.5%; in [3] it was 33.4%; in experiment [4] it was 14%; in experiment [5] it was 7.22% (active); in [6] it was 42%. Also, the growth in [7] was -26.1% (active); in experiment [8], 13.4%; in [9], 5.88% (active); in experiment [10], -41.2% (active).
Take `CCCc1cc2c(cc1CN(Cc1cc3c(cc1CCC)OCO3)C(=N)OCC)OCO2`: the growth in [1] was 79.8%; in experiment [2], 86.4%; in experiment [3], 91.9%; in experiment [4], 83.7%; in experiment [5] it was 75.5%; in [6], 55%. Also, the growth in [7] is 54.2%; in [8] it was 71.8%; in [9], 89.7%; in [10] it was 93.6%.
